# Measured values: the supplement of paper PMC9262897, “Low-cost anti-mycobacterial drug discovery using engineered E. coli” (Nature Communications, 2022)
# Where a name gives a salt, the structure may show the parent alone. ± gives the standard deviation of the averaged measurements.
# Columns and labels:
# Experiment in all cases: growth (OD600 after 10 h); higher = more growth (less inhibition)
# [1] = tested on: E. coli TESEC Alr+ wild-type control; conditions: compound 0.1 mM; raw OD600 reference: median of DMSO wells 0.241, cell-free background 0.041
# Experimental: (§1)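 TESEC Mtb Alr E. coli, or the Alr+ wild-type control, in 384-well plates with Prestwick library compounds at 0.1 mM and 1% DMSO, across arabinose induction levels of 1E3 to 1E7 nM. Growth is read as OD600 after 10 h at 37 °C in triplicate biological replicates.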
# [2] = tested on: E. coli TESEC Mtb Alr; conditions: compound 0.1 mM
# Experimental: as §1
# [3] = tested on: E. coli TESEC Mtb Asd; conditions: compound 0.1 mM
# Experimental: (§2)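 TESEC E. coli strains in which the native enzyme is deleted and replaced by arabinose-inducible Mtb Asd, DapB, CysH or TrpD, each grown in its selective medium. Strains were screened against the Prestwick library at 0.1 mM and 1% DMSO in 384-well format at low and high arabinose induction. Growth is read as OD600 after 10 h in triplicate.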
# [4] = tested on: E. coli TESEC Alr+ wild-type control; conditions: compound 0.1 mM; raw OD600 reference: median of DMSO wells 0.49, cell-free background 0.052
# Experimental: (§3)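 TESEC Mtb Alr E. coli (ΔaraC ΔtolC ΔentC Δalr ΔdadX, arabinose-inducible Mtb Alr) or the Alr+ wild-type control strain, grown in defined M9-fructose medium without D-alanine in 96-well plates with Prestwick library compounds at 0.1 mM and 1% DMSO. Low Alr induction is 0.1 µM arabinose and high induction is 10 mM arabinose.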
# [5] = tested on: E. coli TESEC Mtb Alr; conditions: compound 0.1 mM; remark: listed apart in the source
# Experimental: as §3
# [6] = tested on: E. coli TESEC Mtb DapB; conditions: compound 0.1 mM
# Experimental: as §2
# [7] = arabinose 1000 nM, raw OD600 reference: median of DMSO wells 0.294, cell-free background 0.041
# [8] = arabinose 10000 nM, raw OD600 reference: median of DMSO wells 0.264, cell-free background 0.041
# [9] = arabinose 100000 nM, raw OD600 reference: median of DMSO wells 0.201, cell-free background 0.041
# [10] = arabinose 1000000 nM, raw OD600 reference: median of DMSO wells 0.193, cell-free background 0.041
# [11] = arabinose 10000000 nM, raw OD600 reference: median of DMSO wells 0.146, cell-free background 0.041
# [12] = arabinose induction (level): High, raw OD600 reference: median of DMSO wells 0.331, cell-free background 0.041
# [13] = arabinose induction (level): Low, raw OD600 reference: median of DMSO wells 0.417, cell-free background 0.041
# [14] = arabinose 100 nM, raw OD600 reference: median of DMSO wells 0.413, cell-free background 0.052
# [15] = arabinose 10000000 nM, raw OD600 reference: median of DMSO wells […], cell-free background 0.052
# [16] = arabinose induction (level): High, raw OD600 reference: median of DMSO wells […], cell-free background 0.041
# [17] = arabinose induction (level): Low, raw OD600 reference: median of DMSO wells 0.227, cell-free background 0.041
compound,measurement,setting,value
CN(C)C(=O)Oc1ccc[n+](C)c1 [Pyridostigmine iodide],growth,[1],0.248 ± 0.011
same,growth,[2]; [7],0.305 ± 0.0085
same,growth,[2]; [8],0.25 ± 0.0086
same,growth,[2]; [9],0.253 ± 0.012
same,growth,[2]; [10],0.181 ± 0.0086
same,growth,[2]; [11],0.138 ± 0.0049
same,growth,[3]; [12],0.335 ± 0.049
same,growth,[3]; [13],0.434 ± 0.076
same,growth,[4],0.436 ± 0.011
same,growth,[5]; [14],0.404 ± 0.017
same,growth,[5]; [15],0.355 ± 0.0089
CC(=O)O[C@H]1C[C@H](O[C@H]2[C@@H](O)C[C@H](O[C@H]3[C@@H](O)C[C@H](O[C@H]4CC[C@@]5(C)[C@H](CC[C@@H]6[C@@H]5C[C@@H](O)[C@]5(C)[C@@H](C7=CC(=O)OC7)CC[C@]65O)C4)O[C@@H]3C)O[C@@H]2C)O[C@H](C)[C@H]1O[C@@H]1O[C@H](CO)[C@@H](O)[C@H](O)[C@H]1O [Lanatoside C],growth,[1],0.198 ± 0.0032
same,growth,[2]; [7],0.261 ± 0.024
same,growth,[2]; [8],0.26 ± 0.0028
same,growth,[2]; [9],0.295 ± 0.031
same,growth,[2]; [10],0.19 ± 0.0089
same,growth,[2]; [11],0.243 ± 0.024
same,growth,[3]; [12],0.339 ± 0.04
same,growth,[3]; [13],0.417 ± 0.057
same,growth,[5]; [14],0.4014 ± 0.0037
same,growth,[5]; [15],0.354 ± 0.0094
C=C1C[C@@H]2[C@H](CC[C@]3(C)C(=O)CC[C@@H]23)[C@@]2(C)C=CC(=O)C=C12 [Exemestane],growth,[1],0.113 ± 0.0025
same,growth,[2]; [7],0.1298 ± 0.0011
same,growth,[2]; [8],0.165 ± 0.0017
same,growth,[2]; [9],0.108 ± 0.0018
same,growth,[2]; [10],0.0722 ± 0.0026
same,growth,[2]; [11],0.0997 ± 0.0036
same,growth,[3]; [12],0.0993 ± 0.0088
same,growth,[3]; [13],0.147 ± 0.023
same,growth,[5]; [14],0.379 ± 0.039
same,growth,[5]; [15],0.129 ± 0.019
c1ccc2nc(N3CCNCC3)ccc2c1 [Quipazine dimaleate salt],growth,[1],0.232 ± 0.008
same,growth,[2]; [7],0.298 ± 0.016
same,growth,[2]; [8],0.25 ± 0.0049
same,growth,[2]; [9],0.212 ± 0.04
same,growth,[2]; [10],0.177 ± 0.0045
same,growth,[2]; [11],0.148 ± 0.0043
same,growth,[3]; [12],0.223 ± 0.013
same,growth,[3]; [13],0.257 ± 0.015
same,growth,[4],0.47 ± 0.0099
same,growth,[5]; [14],0.402 ± 0.0069
same,growth,[5]; [15],0.371 ± 0.02
CN(C)[C@@H]1C(=O)C(C(N)=O)=C(O)[C@@]2(O)C(=O)C3=C(O)c4c(O)cccc4[C@@](C)(O)[C@H]3[C@H](O)[C@@H]12 [Oxytetracycline dihydrate],growth,[1],0.0451 ± 0.0028
same,growth,[2]; [7],0.0424 ± 0.00089
same,growth,[2]; [8],0.0418 ± 0.00081
same,growth,[2]; [9],0.044 ± 0.0021
same,growth,[2]; [10],0.0421 ± 0.0003
same,growth,[2]; [11],0.04303 ± 0.00012
same,growth,[3]; [12],0.0563 ± 0.0015
same,growth,[3]; [13],0.0587 ± 0.0032
same,growth,[5]; [14],0.0627 ± 0.0022
same,growth,[5]; [15],0.0555 ± 0.003
CC(CCc1ccccc1)NC(C)C(O)c1ccc(O)cc1 (stereo not given) [Nylidrin],growth,[1],0.215 ± 0.0087
same,growth,[2]; [7],0.297 ± 0.018
same,growth,[2]; [8],0.285 ± 0.013
same,growth,[2]; [9],0.167 ± 0.0039
same,growth,[2]; [10],0.16 ± 0.0093
same,growth,[2]; [11],0.144 ± 0.002
same,growth,[3]; [12],0.351 ± 0.062
same,growth,[3]; [13],0.495 ± 0.048
same,growth,[4],0.491 ± 0.052
same,growth,[5]; [14],0.404 ± 0.014
same,growth,[5]; [15],0.316 ± 0.013
CCN(C)C(=O)Oc1cccc([C@H](C)N(C)C)c1 [Rivastigmine],growth,[1],0.243 ± 0.0069
same,growth,[2]; [7],0.293 ± 0.004
same,growth,[2]; [8],0.302 ± 0.0098
same,growth,[2]; [9],0.213 ± 0.02
same,growth,[2]; [10],0.19 ± 0.021
same,growth,[2]; [11],0.156 ± 0.0029
same,growth,[3]; [12],0.325 ± 0.068
same,growth,[3]; [13],0.343 ± 0.067
same,growth,[6]; [16],0.188 ± 0.01
same,growth,[6]; [17],0.281 ± 0.04
same,growth,[5]; [14],0.418 ± 0.0056
same,growth,[5]; [15],0.342 ± 0.016
CC(=O)NC1CCSC1=O (racemic) [N-Acetyl-DL-homocysteine Thiolactone],growth,[1],0.253 ± 0.013
same,growth,[2]; [7],0.312 ± 0.021
same,growth,[2]; [8],0.2598 ± 0.0021
same,growth,[2]; [9],0.222 ± 0.031
same,growth,[2]; [10],0.185 ± 0.005
same,growth,[2]; [11],0.144 ± 0.0094
same,growth,[3]; [12],0.29 ± 0.041
same,growth,[3]; [13],0.451 ± 0.01
same,growth,[4],0.406 ± 0.015
same,growth,[5]; [14],0.402 ± 0.0097
same,growth,[5]; [15],0.35 ± 0.02
C[C@H](N)[C@H](O)c1ccc(O)c(O)c1 [Levonordefrin],growth,[1],0.1755 ± 0.00087
same,growth,[2]; [7],0.276 ± 0.013
same,growth,[2]; [8],0.26 ± 0.0038
same,growth,[2]; [9],0.206 ± 0.0036
same,growth,[2]; [10],0.118 ± 0.0043
same,growth,[2]; [11],0.131 ± 0.0047
same,growth,[3]; [12],0.194 ± 0.014
same,growth,[3]; [13],0.357 ± 0.0047
same,growth,[4],0.465 ± 0.099
same,growth,[5]; [14],0.398 ± 0.024
same,growth,[5]; [15],0.371 ± 0.017
COc1ccc(Cc2nccc3cc(OC)c(OC)cc23)cc1OC [Papaverine hydrochloride],growth,[1],0.153 ± 0.0032
same,growth,[2]; [7],0.199 ± 0.0045
same,growth,[2]; [8],0.215 ± 0.0047
same,growth,[2]; [9],0.141 ± 0.0019
same,growth,[2]; [10],0.087 ± 0.0015
same,growth,[2]; [11],0.133 ± 0.0021
same,growth,[3]; [12],0.133 ± 0.013
same,growth,[3]; [13],0.262 ± 0.035
same,growth,[5]; [14],0.397 ± 0.0098
same,growth,[5]; [15],0.22 ± 0.0059
CCC(COC(=O)c1cc(OC)c(OC)c(OC)c1)(c1ccccc1)N(C)C (stereo not given) [Trimebutine],growth,[1],0.13 ± 0.0031
same,growth,[2]; [7],0.142 ± 0.012
same,growth,[2]; [8],0.151 ± 0.011
same,growth,[2]; [9],0.116 ± 0.0031
same,growth,[2]; [10],0.0716 ± 0.0024
same,growth,[2]; [11],0.101 ± 0.015
same,growth,[3]; [12],0.205 ± 0.033
same,growth,[3]; [13],0.245 ± 0.085
same,growth,[4],0.255 ± 0.018
same,growth,[5]; [14],0.403 ± 0.0063
same,growth,[5]; [15],0.119 ± 0.0083
COc1ccc(CCN)cc1OC [Homoveratrylamine],growth,[1],0.2134 ± 0.001
same,growth,[2]; [7],0.287 ± 0.0094
same,growth,[2]; [8],0.281 ± 0.011
same,growth,[2]; [9],0.182 ± 0.019
same,growth,[2]; [10],0.219 ± 0.0076
same,growth,[2]; [11],0.131 ± 0.002
same,growth,[3]; [12],0.225 ± 0.018
same,growth,[3]; [13],0.353 ± 0.087
same,growth,[5]; [14],0.409 ± 0.0095
same,growth,[5]; [15],0.316 ± 0.0066
CC(C)(N)Cc1ccccc1 [Phentermine hydrochloride],growth,[1],0.232 ± 0.0076
same,growth,[3]; [12],0.318 ± 0.043
same,growth,[3]; [13],0.297 ± 0.017
same,growth,[6]; [16],0.206 ± 0.021
same,growth,[6]; [17],0.233 ± 0.014
same,growth,[5]; [14],0.413 ± 0.014
same,growth,[5]; [15],0.36 ± 0.0095
CN1C(=O)CCS(=O)(=O)C1c1ccc(Cl)cc1 (stereo not given) [Chlormezanone],growth,[1],0.244 ± 0.0034
same,growth,[3]; [12],0.328 ± 0.08
same,growth,[3]; [13],0.407 ± 0.066
same,growth,[5]; [14],0.408 ± 0.011
same,growth,[5]; [15],0.367 ± 0.0068
C[C@]12Cc3c[nH]nc3C[C@@H]1CC[C@@H]1[C@@H]2CC[C@@]2(C)[C@H]1CC[C@]2(C)O [Stanozolol],growth,[1],0.184 ± 0.0086
same,growth,[2]; [7],0.256 ± 0.0051
same,growth,[2]; [8],0.245 ± 0.0053
same,growth,[2]; [9],0.169 ± 0.023
same,growth,[2]; [10],0.141 ± 0.0057
same,growth,[2]; [11],0.139 ± 0.0021
same,growth,[3]; [12],0.157 ± 0.011
same,growth,[3]; [13],0.271 ± 0.051
same,growth,[5]; [14],0.409 ± 0.0083
same,growth,[5]; [15],0.278 ± 0.018
